The campaign covered roughly 5,500 compounds. About 2,000 (36%) were called active. Not shown: some 18% with an inconclusive outcome. Cut-off read from the data, not from the text of the source: active = normalized growth mostly below about 0.91 (no sharp cut-off); inconclusive = no clear call, values can overlap the other calls; inactive = mostly above about 0.92. The list shows a part of the results.
Assay: chemical genetic growth profiling, strain panel (AID 1159580);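 note: tested at 20 µM; growth read once vehicle control cultures reached saturation at 30 °C; 1 = growth at the plate median or of vehicle wells; lower values mean less growth of the strain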
Settings: growth OD

Measured: normalized growth

COc1c(C(C)C)oc2cc3oc(=O)ccc3cc12
active: S. cerevisiae deletion strains, locus YCL029C, strain bik1, hits give low values 0.839 | S. cerevisiae deletion strains, locus YDL035C, strain GPR1, hits give low values 0.749 | S. cerevisiae deletion strains, locus YDL074C, strain BRE1, hits give low values 0.721 | S. cerevisiae deletion strains, locus YDL192W, strain arf1, hits give low values 0.894 | S. cerevisiae deletion strains, locus YDR162C, strain NBP2, hits give low values 0.826 | S. cerevisiae deletion strains, locus YDR318W, strain mcm21, hits give low values 0.89 | S. cerevisiae deletion strains, locus YDR502C, strain sam2, hits give low values 0.873 | S. cerevisiae deletion strains, locus YGL078C, strain dbp3, hits give low values 0.911 | S. cerevisiae deletion strains, locus YGL086W, strain mad1, hits give low values 0.883 | S. cerevisiae deletion strains, locus YGL248W, strain PDE1, hits give low values 0.869 | S. cerevisiae deletion strains, locus YGR135W, strain pre9, hits give low values 0.779 | S. cerevisiae deletion strains, locus YGR252W, strain gcn5, hits give low values 0.55 | S. cerevisiae deletion strains, locus YHR030C, strain SLT2, hits give low values 0.885 | S. cerevisiae deletion strains, locus YHR129C, strain ARP1, hits give low values 0.901 | S. cerevisiae deletion strains, locus YHR200W, strain rpn10, hits give low values 0.915 | S. cerevisiae deletion strains, locus YIL066C, strain RNR3, hits give low values 0.801 | S. cerevisiae deletion strains, locus YJL095W, strain BCK1, hits give low values 0.722 | S. cerevisiae deletion strains, locus YJR043C, strain POL32, hits give low values 0.764 | S. cerevisiae deletion strains, locus YJR075W, strain HOC1, hits give low values 0.877 | S. cerevisiae deletion strains, locus YKL009W, strain mrt4, hits give low values 0.745 | S. cerevisiae deletion strains, locus YKR001C, strain vps1, hits give low values 0.777 | S. cerevisiae deletion strains, locus YLR330W, strain CHS5, hits give low values 0.874 | S. cerevisiae deletion strains, locus YLR342W, strain FKS1 (second series), hits give low values 0.661 | S. cerevisiae deletion strains, locus YLR418C, strain cdc73, hits give low values 0.703 | S. cerevisiae deletion strains, locus YML032C, strain rad52, hits give low values 0.855 | S. cerevisiae deletion strains, locus YMR223W, strain ubp8, hits give low values 0.9 | S. cerevisiae deletion strains, locus YMR263W, strain SAP30, hits give low values 0.887 | S. cerevisiae deletion strains, locus YNL067W, strain RPL9B, hits give low values 0.862 | S. cerevisiae deletion strains, locus YNL153C, strain GIM3, hits give low values 0.859 | S. cerevisiae deletion strains, locus YNL233W, strain BNI4, hits give low values 0.806 | S. cerevisiae deletion strains, locus YNL271C, strain bni1, hits give low values 0.889 | S. cerevisiae deletion strains, locus YNL298W, strain CLA4, hits give low values 0.802 | S. cerevisiae deletion strains, locus YNL307C, strain MCK1, hits give low values 0.51 | S. cerevisiae deletion strains, locus YNR052C, strain pop2, hits give low values 0.884 | S. cerevisiae deletion strains, locus YOR184W, strain ser1, hits give low values 0.828 | S. cerevisiae deletion strains, locus YPL055C, strain LGE1, hits give low values 0.755 | S. cerevisiae deletion strains, locus YPR163C, strain tif3, hits give low values 0.769 | S. cerevisiae deletion strains, locus YPR167C, strain met16, hits give low values 0.895 | S. cerevisiae deletion strains, strain wtn01, hits give low values 0.887 | S. cerevisiae strains, strain wild type, hits give low values 0.899
inactive: S. cerevisiae deletion strains, locus YBR021W, strain FUR4, hits give low values 0.915 | S. cerevisiae deletion strains, locus YBR229C, strain ROT2, hits give low values 0.987 | S. cerevisiae deletion strains, locus YDL101C, strain DUN1, hits give low values 0.918 | S. cerevisiae deletion strains, locus YDL185W, strain tfp1, hits give low values 0.933 | S. cerevisiae deletion strains, locus YDR101C, strain arx1, hits give low values 0.929 | S. cerevisiae deletion strains, locus YDR388W, hits give low values 0.935 | S. cerevisiae deletion strains, locus YEL061C, strain CIN8, hits give low values 0.933 | S. cerevisiae deletion strains, locus YER110C, hits give low values 0.914 | S. cerevisiae deletion strains, locus YER155C, strain BEM2, hits give low values 0.972 | S. cerevisiae deletion strains, locus YER167W, strain BCK2, hits give low values 0.921 | S. cerevisiae deletion strains, locus YHR079C, strain IRE1 (second series), hits give low values 0.954 | S. cerevisiae deletion strains, locus YHR094C, strain hxt1, hits give low values 0.967 | S. cerevisiae deletion strains, locus YIL073C, strain SPO22, hits give low values 0.838 | S. cerevisiae deletion strains, locus YIL125W, strain kgd1, hits give low values 0.971 | S. cerevisiae deletion strains, locus YIR030C, strain dcg1, hits give low values 0.941 | S. cerevisiae deletion strains, locus YJL134W, strain LCB3, hits give low values 0.983 | S. cerevisiae deletion strains, locus YJL168C, strain set2, hits give low values 0.957 | S. cerevisiae deletion strains, locus YJL187C, strain SWE1 (second series), hits give low values 0.883 | S. cerevisiae deletion strains, locus YKL068W, hits give low values 0.965 | S. cerevisiae deletion strains, locus YKL085W, strain MDH1 (second series), hits give low values 0.958 | S. cerevisiae deletion strains, locus YKL085W, strain MDH1, hits give low values 0.958 | S. cerevisiae deletion strains, locus YLR039C, strain RIC1, hits give low values 0.944 | S. cerevisiae deletion strains, locus YLR058C, strain SHM2, hits give low values 0.932 | S. cerevisiae deletion strains, locus YLR102C, strain apc9, hits give low values 0.946 | S. cerevisiae deletion strains, locus YLR262C, strain YPT6, hits give low values 0.971 | S. cerevisiae deletion strains, locus YLR268W, strain sec22, hits give low values 0.888 | S. cerevisiae deletion strains, locus YLR371W, strain rom2, hits give low values 0.951 | S. cerevisiae deletion strains, locus YML016C, strain PPZ1, hits give low values 0.958 | S. cerevisiae deletion strains, locus YML124C, strain tub3, hits give low values 0.96 | S. cerevisiae deletion strains, locus YMR078C, strain ctf18, hits give low values 0.945 | S. cerevisiae deletion strains, locus YMR307W, strain GAS1, hits give low values 0.743 | S. cerevisiae deletion strains, locus YNL250W, strain rad50, hits give low values 0.932 | S. cerevisiae deletion strains, locus YOL012C, strain htz1 1.16 | S. cerevisiae deletion strains, locus YOL147C, strain pex11, hits give low values 0.935 | S. cerevisiae deletion strains, locus YOR061W, strain CKA2, hits give low values 0.91 | S. cerevisiae deletion strains, locus YOR069W, strain VPS5, hits give low values 0.967 | S. cerevisiae deletion strains, locus YOR136W, strain idh2, hits give low values 0.943 | S. cerevisiae deletion strains, locus YOR144C, strain elg1, hits give low values 0.963 | S. cerevisiae deletion strains, locus YOR316C, strain cot1, hits give low values 0.957 | S. cerevisiae deletion strains, locus YPR119W, strain clb2, hits give low values 0.957 | S. cerevisiae deletion strains, locus YPR141C, strain kar3, hits give low values 0.952

From PubChem BioAssay AID1159580 (chemical genetic matrix, 2015)
